# Results filed as inconclusive are left out. Where a call stands in place of a potency, no number is given. Values without a mark were called inactive. The source made the active and inactive calls. Unless noted, calls come from the whole dose curve; as a rule, active = well fitted curve in the direction sought with a large enough effect in the repeat runs; inconclusive = weak or mixed curves; inactive = no such curve, though single readings can be large; an effect the other way counts as inactive or inconclusive.
# Experiments:
# [1] = molecular target: Retinoic acid receptor RXR-alpha (Homo sapiens) (UniProt P19793); assay: qHTS assay to identify small molecule agonists of the RXR signaling pathway (AID 1159527; calls by dose curve; note: nearly all actives have a fitted effect of over 35% in size; note: potency is the fitted concentration of half-maximal effect)
# In short: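 Reporter activation is measured as beta-lactamase activity via FRET substrate cleavage (emission 460/530 nm) in HEK 293T cells expressing an RXR-alpha-driven bla construct, following 16 hr compound exposure at 37 C.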
# [2] = qHTS assay to identify small molecule agonists of the RXR signaling pathway - cell viability counter screen (AID 1159529); note: nearly all actives have a fitted effect of over 50% in size
# In short: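 Tox21 10K compounds were tested for cytotoxicity against GeneBLAzer RXR-alpha HEK 293T cells grown in 2% charcoal-stripped FBS. Exposure lasted 16 hr at 37 C, 5% CO2; viability read by CellTiter-Glo luminescence.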
# [3] = qHTS assay to identify small molecule antagonists of the retinoic acid receptor (RAR) signaling pathway (AID 1159552; note: nearly all actives have a fitted effect of over 50% in size)
# In short: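 Overnight-plated C3RL4 reporter cells get compound, then retinol to 1 uM final; plates sit 6 hr at 37 C, 5% CO2. A luciferase reagent is added and light output recorded after 30 min at room temperature.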
# [4] = qHTS assay to identify small molecule agonists of the retinoic acid receptor (RAR) signaling pathway (AID 1159553); conditions: C3RL4 RARE luciferase reporter, agonist, 6 h; activation: at 73.3 µM (top of the series); note: potency is the fitted concentration of half-maximal effect
# In short: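 C3RL4 RARE-luciferase cells were seeded at 1,000/well and grown overnight at 37 C, then exposed to compounds for 6 hr at 37 C, 5% CO2. Luciferase reagent was added and luminescence was read after 30 min at room temperature.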
# [5] = qHTS assay to identify small molecule antagonists of the estrogen related receptor (ERR) signaling pathway from Tox21 library - cell viability counter screen (AID 1224834); note: nearly all actives have a fitted effect of over 30% in size
# In short: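 ERR reporter cells, 2,000 per well, rested 6 h, then exposed to compound in DMSO for 17.5 hours at 37 C. Viability read as fluorescence after 30 min with CellTiter-Fluor.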
# [6] = molecular target: Luciferin 4-monooxygenase (Photinus pyralis) (UniProt P08659); assay: qHTS assay to identify small molecule inhibitors of firefly luciferase (AID 1224835); note: nearly all actives have a fitted effect of over 25% in size
# In short: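 Quantitative HTS format; KM concentrations of both substrates. Purified P. pyralis FLuc activity quantified from luminescence images.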
# [7] = qHTS assay to identify small molecule agonists of the constitutive androstane receptor (CAR) signaling pathway - cell viability counter screen (AID 1224836); note: nearly all actives have a fitted effect of over 45% in size
# In short: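 Fluorescence from CellTiter-Fluor indicates live cells after 23 h exposure. The human hepatoma line expresses hCAR and a CYP2B6-2.2kb reporter. Incubation medium contains 0.75 uM PK11195 (final).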
# [8] = qHTS assay to identify small molecule antagonists of the constitutive androstane receptor (CAR) signaling pathway - cell viability counter screen (AID 1224837); note: nearly all actives have a fitted effect of over 45% in size
# In short: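 HepG2 cells stably carrying hCAR and CYP2B6-2.2kb reporter, stimulated with 50 nM CITCO and compounds at 15 concentrations for 23 h at 37 C. Viability measured by CellTiter-Fluor fluorescence.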
# [9] = molecular target: Nuclear receptor subfamily 1 group I member 3 (Homo sapiens) (UniProt Q14994); assay: qHTS assay to identify small molecule agonists of the constitutive androstane receptor (CAR) signaling pathway (AID 1224839); note: nearly all actives have a fitted effect of over 15% in size; note: potency is the fitted concentration of half-maximal effect
# In short: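 Stable hCAR/CYP2B6-2.2kb HepG2 line in DMEM with 10% FBS; compounds (15 concentrations) and 0.75 uM PK11195 final, 24 h at 37 C/5% CO2, then ONE-Glo luminescence after 30 min.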
# [10] = qHTS assay to identify small molecule antagonists of the estrogen related receptor signaling pathway with the pleiotropic PPARgamma coactivator (PGC) from Tox21 10K library - cell viability counter screen (AID 1224840; active = well fitted cell-killing curve with a large enough effect in the repeat runs, not every such curve was filed as active; note: nearly all actives have a fitted effect of over 40% in size)
# In short: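 PGC/ERR cells (2,000/well) plated 6 h, then compound-treated for 17.5 h at 37 C. Viability measured by CellTiter-Fluor fluorescence after 30 min at 37 C, multiplexed with the pathway assay.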
# [11] = qHTS assay to identify small molecule agonists of the estrogen related receptor signaling pathway with the pleiotropic PPARgamma coactivator (PGC) from Tox21 10K library (AID 1224842); note: nearly all actives have a fitted effect of over 15% in size
# In short: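 PGC/ERR reporter cells (NTP line) were seeded 2,000 per well, rested 6 h at 37 C/5% CO2, then pin-dosed with compounds in DMSO for 18 h at 37 C; luciferase read by One-Glo luminescence after 30 min at room temperature.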
# [12] = molecular target: Thyrotropin receptor (Homo sapiens) (UniProt P16473); assay: qHTS assay to identify small molecule agonists of the thyroid stimulating hormone receptor (TSHR) signaling pathway (AID 1224843; calls by dose curve; note: nearly all actives have a fitted effect of over 45% in size)
# In short: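 TSHR-expressing HEK293 cells (800 per well) were exposed to compounds for 30 min at room temperature. cAMP was then detected by HTRF competition with cAMP-d2 and anti-cAMP cryptate, read after 1 h at room temperature. Fifteen concentrations, triplicate.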
# [13] = qHTS assay to identify small molecule agonists of the hypoxia (HIF-1) signaling pathway - cell viability counter screen (AID 1224844; calls by dose curve; note: nearly all actives have a fitted effect of over 50% in size)
# In short: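 HRE-bla ME-180 cells, 2,000/well in 0.5% dialyzed FBS medium, treated 17 h at 37C with compounds. Viability read in the same wells as the bla reporter, by CellTiter-Glo luminescence after 30 min at room temperature.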
# [14] = qHTS assay to identify small molecule agonists of the hypoxia (HIF-1) signaling pathway (AID 1224846; active = well fitted activation curve with a large enough effect in the signal ratio in the repeat runs, not every such curve was filed as active; the % refers to the signal ratio)
# In short: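 HRE-bla ME-180 beta-lactamase reporter cells in medium with 0.5% dialyzed FBS, pre-incubated 5 h then exposed to compounds 17 h at 37C, 5% CO2; reporter induction read with CCF4-AM FRET substrate.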
# [15] = qHTS assay to identify small molecule agonists of H2AX - cell viability counter screen (AID 1224847; calls by dose curve; note: top concentration of the series differs between compounds; nearly all actives have a fitted effect of over 30% in size)
# In short: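 Viability of CHO-K1 (wild type) cells after 3 hr compound exposure was measured by CellTiter-Glo luminescence.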
# [16] = qHTS assay to identify small molecule antagonists of the estrogen related receptor (ERR) signaling pathway from Tox21 library (AID 1224848); note: nearly all actives have a fitted effect of over 50% in size
# In short: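 Cells: ERR line, 2,000/well; 6 h preincubation 37 C/5% CO2. Cpd in DMSO via pin tool; 18 h, 37 C. ONE-Glo, 30 min RT, luminescence.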
# [17] = qHTS assay to identify small molecule antagonists of the estrogen related receptor signaling pathway with the pleiotropic PPARgamma coactivator (PGC) from Tox21 10K library (AID 1224841; call rule not given here)
# In short: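 PGC/ERR cell line, 2,000 cells/well, pre-incubated 6 hours at 37 C, then exposed to compounds for 18 hours at 37 C; luciferase read with One-Glo luminescence after 30 min at room temperature.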
# [18] = qHTS assay to identify small molecule agonists of H2AX (AID 1224845; active = well fitted activation curve with a large enough effect in the signal ratio in the repeat runs, not every such curve was filed as active; the % refers to the signal ratio)
# In short: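 Wild-type CHO-K1 cells plated overnight, then exposed 3 hr at 37C to compounds at 15 concentrations (0.76% DMSO). Lysed, then HTRF anti-pH2AX(S139)-cryptate/anti-H2AX-d2 detection after 24 hr at room temperature; emissions 665 and 620 nm.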
# [19] = molecular target: Nuclear receptor subfamily 1 group I member 3 (Homo sapiens) (UniProt Q14994); assay: qHTS assay to identify small molecule antagonists of the constitutive androstane receptor (CAR) signaling pathway (AID 1224838); note: nearly all actives have a fitted effect of over 40% in size
# In short: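 HepG2 cells stably carrying hCAR and a CYP2B6-2.2kb luciferase reporter, seeded 4 hrs before compound (15 concentrations). Stimulated with 50 nM CITCO for 24 hr at 37 C. ONE-Glo luminescence read after 30 min at room temperature.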
# [20] = qHTS assay to identify small molecule antagonists of the retinoid acid receptor (RAR) signaling pathway - cell viability counter screen (AID 1159551); note: nearly all actives have a fitted effect of over 35% in size
# In short: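 C3RL4 RARE-luciferase cells, 1,000/well, incubated overnight, then dosed with compound plus 1 uM retinol (final). After 6 hr at 37 C, viability read by CellTiter-Glo ATP luminescence following 30 min at room temperature.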
# Sequence of Thyrotropin receptor (Homo sapiens) (P16473 whole entry, looked up): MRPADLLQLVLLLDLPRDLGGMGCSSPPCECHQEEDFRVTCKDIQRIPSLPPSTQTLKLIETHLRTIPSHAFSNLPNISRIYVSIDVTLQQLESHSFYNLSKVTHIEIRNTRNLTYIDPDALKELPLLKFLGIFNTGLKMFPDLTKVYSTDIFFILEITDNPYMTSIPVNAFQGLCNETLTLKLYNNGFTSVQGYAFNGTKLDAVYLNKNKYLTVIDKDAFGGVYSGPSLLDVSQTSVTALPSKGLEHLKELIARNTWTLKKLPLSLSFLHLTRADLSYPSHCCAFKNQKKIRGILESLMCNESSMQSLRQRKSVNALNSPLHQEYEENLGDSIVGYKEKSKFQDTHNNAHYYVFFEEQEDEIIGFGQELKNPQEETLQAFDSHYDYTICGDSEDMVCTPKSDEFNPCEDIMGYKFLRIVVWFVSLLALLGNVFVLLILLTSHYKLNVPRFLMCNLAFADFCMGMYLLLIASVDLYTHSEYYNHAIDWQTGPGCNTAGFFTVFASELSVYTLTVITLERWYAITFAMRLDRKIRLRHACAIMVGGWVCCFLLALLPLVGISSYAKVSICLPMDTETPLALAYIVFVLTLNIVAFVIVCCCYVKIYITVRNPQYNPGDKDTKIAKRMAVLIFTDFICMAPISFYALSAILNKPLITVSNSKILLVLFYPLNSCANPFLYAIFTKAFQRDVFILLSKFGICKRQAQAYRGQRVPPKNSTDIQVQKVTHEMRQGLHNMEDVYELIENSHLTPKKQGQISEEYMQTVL
# Sequence of Nuclear receptor subfamily 1 group I member 3 (Homo sapiens) (Q14994 whole entry, looked up): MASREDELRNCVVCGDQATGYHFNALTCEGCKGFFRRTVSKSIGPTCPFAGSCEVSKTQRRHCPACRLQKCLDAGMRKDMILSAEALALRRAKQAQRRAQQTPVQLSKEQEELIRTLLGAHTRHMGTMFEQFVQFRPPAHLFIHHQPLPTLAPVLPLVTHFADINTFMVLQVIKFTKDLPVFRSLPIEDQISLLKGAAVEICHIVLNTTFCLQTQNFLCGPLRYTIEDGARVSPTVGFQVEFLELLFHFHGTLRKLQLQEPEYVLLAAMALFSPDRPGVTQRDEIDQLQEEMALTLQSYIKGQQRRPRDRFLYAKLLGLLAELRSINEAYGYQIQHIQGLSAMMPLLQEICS
# Sequence of Luciferin 4-monooxygenase (Photinus pyralis) (P08659 whole entry, looked up): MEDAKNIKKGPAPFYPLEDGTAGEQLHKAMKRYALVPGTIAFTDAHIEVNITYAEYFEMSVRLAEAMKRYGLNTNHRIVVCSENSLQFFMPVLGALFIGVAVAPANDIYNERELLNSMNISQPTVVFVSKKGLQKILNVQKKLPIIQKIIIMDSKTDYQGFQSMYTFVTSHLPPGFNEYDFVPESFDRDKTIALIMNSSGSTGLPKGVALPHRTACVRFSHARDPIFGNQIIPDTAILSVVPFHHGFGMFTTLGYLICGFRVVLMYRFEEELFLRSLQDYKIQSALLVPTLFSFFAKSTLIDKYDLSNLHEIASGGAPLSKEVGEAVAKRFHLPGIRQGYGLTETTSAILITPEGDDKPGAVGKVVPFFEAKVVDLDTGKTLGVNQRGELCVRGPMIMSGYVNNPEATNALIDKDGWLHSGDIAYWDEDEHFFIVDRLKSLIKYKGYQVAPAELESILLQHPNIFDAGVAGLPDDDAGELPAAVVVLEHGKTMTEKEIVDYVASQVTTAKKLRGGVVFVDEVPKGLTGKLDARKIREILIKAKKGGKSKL
# Sequence of Retinoic acid receptor RXR-alpha (Homo sapiens) (P19793 whole entry, looked up): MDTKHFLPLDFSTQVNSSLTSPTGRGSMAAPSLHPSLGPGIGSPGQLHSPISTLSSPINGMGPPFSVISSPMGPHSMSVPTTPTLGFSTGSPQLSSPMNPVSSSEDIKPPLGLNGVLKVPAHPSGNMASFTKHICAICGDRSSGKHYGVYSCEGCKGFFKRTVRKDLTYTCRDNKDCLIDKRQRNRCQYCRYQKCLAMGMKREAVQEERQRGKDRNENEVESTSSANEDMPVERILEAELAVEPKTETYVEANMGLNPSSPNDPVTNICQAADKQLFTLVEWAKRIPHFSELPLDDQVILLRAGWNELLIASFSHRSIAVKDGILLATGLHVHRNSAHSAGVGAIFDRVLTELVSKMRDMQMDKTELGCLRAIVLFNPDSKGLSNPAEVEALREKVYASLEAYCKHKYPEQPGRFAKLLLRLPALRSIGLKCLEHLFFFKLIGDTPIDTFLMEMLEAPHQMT
Compound,Potency [1],outcome [2],Potency [3],Potency [4],Potency [5],Potency [6],outcome [7],Potency [8],Potency [9],outcome [10],outcome [11],outcome [12],outcome [13],outcome [14],Potency [15],Potency [16],Potency [17],outcome [18],Potency [19],outcome [20]
Cc1ccccc1C(=O)N1CC/C(=N\OS(=O)(=O)O)c2ccc(Cl)cc21,inactive,inactive,inactive,inactive,inactive,inactive,inactive,inactive,inactive,inactive,inactive,inactive,inactive,inactive,inactive,inactive,–,–,–,–
O=C(O)c1ccc(OCCN2CCCCC2)cc1,inactive,inactive,inactive,inactive,inactive,–,inactive,inactive,–,inactive,inactive,inactive,inactive,inactive,inactive,inactive,inactive,inactive,–,–
CCNC(=O)/C=C/c1cccc(Br)c1,inactive,inactive,inactive,15 µM (active),inactive,–,inactive,inactive,26.6 µM (active),inactive,–,inactive,inactive,inactive,inactive,–,–,inactive,inactive,–
CCC1COC(=O)O1 (stereo not drawn),inactive,inactive,inactive,inactive,inactive,inactive,inactive,inactive,–,inactive,inactive,inactive,inactive,inactive,inactive,inactive,inactive,inactive,–,–
CC(=O)Nc1ncc([N+](=O)[O-])s1,inactive,inactive,inactive,inactive,inactive,inactive,inactive,inactive,–,inactive,inactive,inactive,inactive,inactive,inactive,inactive,inactive,inactive,–,–
OC[C@@H](O)[C@H](O)[C@@H](O)[C@@H](O)CO,inactive,inactive,inactive,inactive,–,inactive,–,inactive,–,inactive,inactive,inactive,inactive,inactive,inactive,inactive,inactive,inactive,–,–
COC(/C=C(\C)CCC=C(C)C)OC,inactive,inactive,inactive,inactive,inactive,–,inactive,inactive,–,inactive,–,inactive,inactive,inactive,inactive,–,–,inactive,–,–
SCCSCCS,inactive,inactive,inactive,inactive,inactive,inactive,–,inactive,–,inactive,–,inactive,inactive,inactive,–,–,–,inactive,–,–
CO[Si](CCCCl)(OC)OC,–,inactive,inactive,inactive,inactive,inactive,inactive,inactive,inactive,inactive,–,–,inactive,inactive,–,–,–,inactive,inactive,inactive
Nc1cc(S(=O)(=O)O)ccc1S(=O)(=O)O,inactive,inactive,inactive,inactive,inactive,inactive,inactive,inactive,–,inactive,–,inactive,inactive,inactive,inactive,–,–,inactive,–,–
CN=C(NC#N)NCCSCc1csc(N=C(N)N)n1,inactive,inactive,inactive,inactive,inactive,inactive,inactive,inactive,–,inactive,inactive,inactive,inactive,inactive,inactive,inactive,inactive,–,–,–
C1CCN2C[C@@H]3C[C@@H](CN4CCCC[C@@H]34)[C@H]2C1,inactive,inactive,inactive,inactive,inactive,–,inactive,inactive,–,inactive,inactive,–,inactive,–,inactive,inactive,inactive,–,inactive,–
CCCCCCCCCCC,12.3 µM (active),inactive,inactive,inactive,inactive,–,inactive,inactive,–,inactive,inactive,inactive,–,–,inactive,inactive,inactive,inactive,inactive,–
O=P(O)(O)OCC(O)CO (stereo not drawn),inactive,inactive,inactive,inactive,inactive,inactive,inactive,inactive,–,inactive,inactive,–,inactive,inactive,inactive,inactive,inactive,inactive,–,–
C=C(C)C(=O)OC1CC(C)CC(C)(C)C1 (stereo not drawn),–,inactive,inactive,inactive,inactive,inactive,inactive,inactive,–,inactive,–,inactive,inactive,inactive,inactive,–,–,inactive,–,inactive
CCCOC(=O)CCCCC(=O)OCCC,–,inactive,inactive,inactive,inactive,inactive,inactive,inactive,–,inactive,inactive,–,inactive,inactive,inactive,inactive,inactive,inactive,–,inactive
CCCCC[Si](OCC)(OCC)OCC,–,inactive,inactive,inactive,inactive,inactive,inactive,inactive,–,inactive,–,inactive,inactive,inactive,inactive,–,–,inactive,–,inactive
NC(=O)C1(N2CCCCC2)CCN(CCCC(=O)c2ccc(F)cc2)CC1,–,inactive,inactive,inactive,inactive,–,–,inactive,–,inactive,inactive,inactive,–,inactive,inactive,inactive,inactive,inactive,–,inactive

# From PubChem BioAssay (Tox21)
